{"source": "PubChem BioAssay (NCATS)", "note": "Results filed as inconclusive are left out. The source made the active and inactive calls. Calls follow the shape of the dose curve; as a rule, active = well fitted cell-killing curve with a large enough effect; inconclusive = small, poorly fitted or top-dose-only effect; inactive = flat fitted curve, though single readings scatter."}
{"test": "HepG2 cells viability qHTS for Zika virus inhibitors (AID 1347168)", "details": "Zika counter-screen; series mostly up to 45.9 µM", "description": "Avindra Nath, Ph.D., National Institute of Neurological Disorders and Stroke (NINDS), Bethesda, MD\nRadhakrishnan Padmanabhan, Ph.D., Georgetown University (GU), Washington D.C.\nZika Virus causes congenital defects, including microcephaly and is associated with Guillain-Barre syndrome, eningoencephalitis and myelitis in infected adult. […] Using a target-based approach, we hope to establish a screening paradigm to uncover novel, cell-active NS2B-NS3 protease (Zika Virus) specific inhibitors from NCATS' collection of small molecules using qHTS.\nFour assay panel was created to identify potential Zika Virus inhibitors. Namely, (1) GU unlinked NS2B-NS3 AMC tagged protease qHTS, (2) GU unlinked NS2B-NS3 Rhodamine tagged protease qHTS, (3) NINDS linked NS2B-NS3 AMC tagged protease qHTS, (4) NINDS linked NS2B-NS3 Rhodamine tagged protease qHTS. Identified inhibitors were screened against the Vero and HepG2 cell viability assays using CellTiter Glo to exclude cytotoxic compounds.\nEarly Translation Branch (ETB)\nNational Center for Advancing Translational Sciences (NCATS), Rockville, MD\nNational Institute of Health (NIH), Bethesda, Maryland\nVero and HepG2 Cell Viability Assay:\nVero and HepG2 cell cytotoxicity were determined using a luminescent readout with CellTiter Glo reagent (Promega, Madison, WI), which is based on measuring the ATP content within cells. Briefly, 4 microL of Vero or HepG2 cells at 2.5 x 10^5 cells/mL in DMEM containing 4% FBS were dispensed into 1536-well solid bottom tissue treated white plate using a Multidrop Combi dispenser (Thermo Scientific). Plates were incubated at 37 degrees C, 95% humidity, and 5% CO2 overnight to allow for cell attachment. Compounds were dissolved in DMSO at different concentrations and transferred via pintool (Wako Automation), for a final concentration of 0.029 µM - 57 microM. Plates were again incubated for 24 to 48 hours, followed by a 2 microL addition of CellTiter Glo. Finally, plates were incubated for 30 minutes at 37 degrees C and 5% CO2 before being read on a ViewLux (Perkin Elmer) for luminescence."}
{"smiles": "CC(C)(C)C(=O)Oc1ccc(S(=O)(=O)Nc2ccccc2C(=O)NCC(=O)O)cc1", "outcome": "inactive"}
{"smiles": "CCOC(=O)Nc1ccc(NCc2ccc(F)cc2)nc1N", "outcome": "inactive"}
{"smiles": "CC1COc2c(N3CCN(C)CC3)c(F)cc3c(=O)c(C(=O)O)cn1c23", "note": "(stereo unspecified)", "outcome": "inactive"}
{"smiles": "O=C1Cc2cc(CCN3CCN(c4nsc5ccccc45)CC3)c(Cl)cc2N1", "outcome": "inactive"}
{"smiles": "Cc1cnc(C(=O)NCCc2ccc(S(=O)(=O)NC(=O)NC3CCCCC3)cc2)cn1", "outcome": "inactive"}
{"smiles": "CN(Cc1cnc2nc(N)nc(N)c2n1)c1ccc(C(=O)N[C@@H](CCC(=O)O)C(=O)O)cc1", "outcome": "inactive"}
{"smiles": "Cn1ccc2cc3c(cc21)CCN3C(=O)Nc1cccnc1", "outcome": "inactive"}
{"smiles": "Cc1ccccc1N1C(=O)c2cc(S(N)(=O)=O)c(Cl)cc2NC1C", "note": "(stereo unspecified)", "outcome": "inactive"}
{"smiles": "O=C(c1ccc(F)cc1)C1CCN(CCn2c(=O)[nH]c3ccccc3c2=O)CC1", "outcome": "inactive"}
{"smiles": "C[C@H]1c2cccc(O)c2C(O)=C2C(=O)[C@]3(O)C(O)=C(C(N)=O)C(=O)[C@@H](N(C)C)[C@@H]3[C@@H](O)[C@@H]21", "outcome": "inactive"}
{"smiles": "COc1cc2nc(N3CCN(C(=O)c4ccco4)CC3)nc(N)c2cc1OC", "outcome": "inactive"}
